Screens as filed in PubChem.
Cycloheximide cs = affects cycloheximide protein synthesis inhibition readout, counter-screen | 300,000 compounds, 12% hits | max response, % | cell reporter, cycloheximide protein synthesis inhibition counterscreen; in the data active means max response mostly above about 13%, no sharp cut-off; inactive means mostly below about 14%; further: read at 38.3 µM for the half of the compounds with a filed dose; 0% is about no effect
Pf growth 48h = P. falciparum growth inhibition at 48 hours (one generation). P. falciparum luciferase growth in erythrocytes, 48 h. Potency, µM (highest dose often 28.7 µM), for the others: top-dose activity change, negative = inhibition, hits mostly inhibitors. 310,000 compounds, 5.9% hits; further: potency means the concentration at half of the fitted maximal effect; on the % scale 0 is the no-effect control and ±100 the full control effect
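Cell-based growth assay: transgenic P. falciparum expressing firefly luciferase, cultured in red cells within RPMI 1640 containing 0.5% w/v Albumax, 24 mM bicarbonate and gentamycin. A drop in luciferase activity indicates inhibition.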
Pf growth 96h = inhibits malaria parasite growth, 96 h | P. falciparum luciferase reporter growth, 96 h | 320,000 compounds, 6.9% hits | Potency, µM (doses to about 28.7 µM), for the others: at the top dose activity change, negative = inhibition, usual class: inhibitors; further: potency means the concentration at half of the fitted maximal effect; on the % scale 0 is the no-effect control and ±100 the full control effect
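Erythrocytes infected with luciferase-expressing P. falciparum were dispensed at 2% hematocrit and 0.05% parasitemia (final), then incubated with compounds 96 hours at 37 C in 5% CO2. Luminescence after detection reagent addition reported growth.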
Shiga toxin inh = Shiga toxin inhibition | 290,000 compounds, 9.2% hits | Vero cells, Shiga toxin protein synthesis inhibition reporter | inhibition, % at 38.7 µM | AID 2315; in the data active means inhibition mostly above about 28%, no sharp cut-off; inactive means mostly below about 43%; further: 0% is about no effect
Active calls of the source: *; i = inactive; ? = inconclusive; nt = not tested or not shown; + = active, no number; [ ] = another dose, or the depositor's remark. Rows were chosen to be rich in hits. Some 21% of all compounds tested hit in one or more screens of this group. Unless noted, the call rests on the fitted dose curve; in most records, active means well fitted inhibition curve with a large enough effect; inconclusive means small, poorly fitted or top-dose-only effect, or another doubt; inactive means no such curve, though single readings can be large or run the other way.

SMILES	Cycloheximide cs	Pf growth 48h	Pf growth 96h	Shiga toxin inh
O=C(NC(=S)Nn1cnc2c(cnn2-c2ccccc2)c1=O)c1ccccc1	0.7	9.6%	9.1%	12.9
CC(/C=N/NC(=O)c1nnn(-c2nonc2N)c1C(C)C)=C\c1ccco1	39.8*	-25.0%	9.6%	4.7
CC(=O)N=c1sc2ccccc2n1C	12.9	11.8%	71.1%	-2.4
CC(=O)N1CCN(C(=O)C(Cc2c[nH]c3ccccc23)NC(=O)c2ccccc2Cl)CC1 (stereo not drawn)	-2.7	-14.2%	-21.8%	24.0
CC(C)(C)c1ccc(C(=O)N2CCC(NC(=O)c3ccccc3)CC2)cc1	4.3	?	?	-0.6
COc1ccccc1NS(=O)(=O)c1cc(NC(=O)/C=C/c2cccs2)ccc1N1CCOCC1	-2.3	11.7µM*	?	-8.2
Nc1nc(Nc2ccc(Cl)cc2Cl)nc(C(F)(F)F)n1	42.6*	87.9%	-26.1%	65.4*
O=C(COC(=O)c1ccccc1Nc1ccccc1)NCc1ccco1	16.2*	nt	?	25.8
OCCCNc1ccccc1	nt	-5.0%	4.5%	nt
Cc1cccc(C)c1N(C(=O)c1ccco1)C(C(=O)NC1CCCC1)c1ccncc1 (stereo not drawn)	-5.0	-16.2%	8.6%	-9.9
CCOc1ccc(S(=O)(=O)N2CCC(C(=O)NCCc3ccc(OC)c(OC)c3)CC2)cc1	-2.7	?	?	-4.4
CC1(CCC(=O)N2CCCC(N3CCN(c4ccc(F)cc4)CC3)C2)CC1 (stereo not drawn)	-2.1	-19.3%	?	-20.0
COCCC1CCCCN1C(=O)c1cc(COc2ccc(-n3cncn3)cc2)on1 (stereo not drawn)	1.3	10.8%	?	11.9
COc1ccc(-c2coc3cc(OC4OC(CO)C(O)C(O)C4O)cc(O)c3c2=O)cc1 (stereo not drawn)	nt	107.1%	223.8%	nt
COc1ccc(C(=O)Nc2ccc(N3CCCCCC3)cc2)cc1S(=O)(=O)N1CCOCC1	nt	11.7µM*	?	nt
COCCOC(=O)c1c(C)oc2ccc(OS(C)(=O)=O)cc12	21.0*	37.5%	-20.7%	17.9
CCOc1ccc2nc(Cl)sc2c1	6.6	40.0%	46.0%	13.3
CC(=O)/C(=N\Nc1ccccc1)Oc1ccc([N+](=O)[O-])cc1	-3.1	9.28µM*	10.4µM*	-4.4
C=CCn1nnc2sc3c(c2c1=O)CCC(C)C3 (stereo not drawn)	29.0*	nt	-20.8%	48.8*
COc1ccccc1C1CN=NC12CCCc1ccccc1C2=O (stereo not drawn)	-3.7	9.28µM*	16.5µM*	-6.2
CNC(=O)c1cccc(NC(=O)c2ccccc2OCc2ccccc2)c1	-3.3	-5.0%	-22.6%	16.3
O=C(NCc1ccc2c(c1)OCO2)NC1CCCCC1	-1.4	69.5%	-0.6%	30.6
COCCNc1nc(N2CCCCC2)c2cnn(C)c2n1	-0.8	9.4%	3.7%	14.4
O=C(Nc1ccc(Br)cc1F)c1sccc1-n1cccc1	14.5	4.0%	0.0%	-8.0
O=C(NNC(=O)C1CC=CCC1)c1ccccc1Br (stereo not drawn)	+	26.2%	?	16.9
SMILES	Cycloheximide cs	Pf growth 48h	Pf growth 96h	Shiga toxin inh
Cc1ccc(N=Nc2c(C)[nH]n(C(N)=S)c2=O)cc1C	26.0*	?	-23.5%	157.6*
COc1ccc2nc(N(Cc3ccccc3)C(=O)CCNC(C)=O)sc2c1	21.5	60.2%	-2.3%	43.9*
CCCN1C(=O)/C(=C/c2ccco2)SC1=Nc1ccc(OC)cc1	7.0	10.4µM*	?	-8.8
O=C(NC12CC3CC(CC(C3)C1)C2)c1cccc(OC(F)F)c1	42.0*	?	-10.9%	72.3*
O=C(COc1cccc(Cl)c1Cl)Nc1ccc2c(c1)CCC2	0.5	19.1%	61.2%	7.7
COc1ccccc1N1CCN(c2ccc(-c3ccccc3)nn2)CC1	42.2*	-65.1%	3.4%[5.75 µM]	138.9*
COc1ccc(/C=C2\Cc3ccccc3C2=O)cc1OC	27.7*	6.2%	-31.4%	75.0*
Cc1cc(C)c2cc(CN(CCO)C(=O)NC3CCCCC3)c(=O)[nH]c2c1	-3.1	-8.5%	?	1.3
CCN1C(=O)[C@@H]2[C@H](C1=O)[C@@H]1C[C@H]3C(=O)N(CC)C(=O)[C@H]3[C@@H]3C1=C(C(=O)N1C(=O)OC(=NCC4CC4)[C@]31C)[C@@H]2C	-3.8	38.0%	26.0%	2.5
O=C1C(C23CC4CC(CC(C4)C2)C3)C(=O)N(c2ccccc2)N1c1ccccc1	-6.4	-8.9%	7.38µM*	9.0
CC12CC3CC(C)(C1)CC(C(=O)N1CCN(C(=O)C4CCCO4)CC1)(C3)C2 (stereo not drawn)	-6.1	3.1%	?	-6.4
Cc1ccc(C(=O)N/C(=C/c2ccc(-c3cccc([N+](=O)[O-])c3)o2)C(=O)NC(C)(C)C)cc1	-1.4	-4.0%	67.4%	-9.1
CNC(=O)C[C@@H](N)C(=O)N[C@@H](C(=O)N[C@@H]1C(=O)N2[C@@H]1SC(C)(C)[C@@H]2C(=O)O)c1ccc(O)cc1	nt	3.8%	?	nt
CCSc1nnc(NC(=O)CSc2nc3c(cc2C#N)CCCC3)s1	20.7	56.3%	28.8%	25.1
